Conditions in all cases: mRNA level, 48 h; actives raise or lower the signal
Read-out in experiment [1]: Forkhead box O3 (FOXO3), FOXO3 (gene 2309)
The experiment in a line: LTEA_HepaRG_FOXO3: Life Technologies and Expression Analysis (LTEA) Assay for Forkhead box O3 (FOXO3) using HepaRG (AID 2283459). In short, it runs like this:
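Differentiated human HepaRG cells, 48 h post-plating, exposed in duplicate for 48 h in serum-free induction medium; 8-point half-log series from 100 uM in 0.5% DMSO. FOXO3 mRNA by TaqMan qRT-PCR, normalized to ACTB/GAPDH/POLR2A; bidirectional fit versus DMSO.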

Read-out in experiment [2]: ABC Transporter (ABCB1), ABCB1 (gene 5243)
As to the kind of experiment: LTEA_HepaRG_ABCB1: Life Technologies and Expression Analysis (LTEA) Assay for ABC Transporter (ABCB1) using HepaRG (AID 2283460). In short, it runs like this: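 HepaRG cells exposed in duplicate for 48 h in serum-free induction medium to eight half-log concentrations up to 100 uM in 0.5% DMSO. ABCB1 mRNA quantified by qRT-PCR, normalised to ACTB, GAPDH and POLR2A; fitted bidirectionally versus DMSO.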

Read-out in experiment [3]: ABC Transporter (ABCC3), ABCC3 (gene 8714)
The experiment in a line: LTEA_HepaRG_ABCC3: Life Technologies and Expression Analysis (LTEA) Assay for ABC Transporter (ABCC3) using HepaRG (AID 2283462). In short, it runs like this: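 Transcriptional change of ABCC3 in HepaRG after 48 h treatment, determined by qRT-PCR normalized to endogenous controls. Concentrations spanned eight half-log steps to 100 uM in 0.5% DMSO.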

Read-out in experiment [4]: ABC Transporter (ABCB11), ABCB11 (gene 8647)
As to the kind of experiment: LTEA_HepaRG_ABCB11: Life Technologies and Expression Analysis (LTEA) Assay for ABC Transporter (ABCB11) using HepaRG (AID 2283463). In short, it runs like this: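 Differentiated human HepaRG cells in serum-free induction medium, dosed in duplicate for 48 h. Eight-point half-log series from 100 uM in 0.5% DMSO; ABCB11 mRNA by qRT-PCR, normalized to ACTB, GAPDH, POLR2A, fitted bidirectionally versus DMSO.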

Read-out in experiment [5]: ABC Transporter (ABCC2), ABCC2 (gene 1244)
The experiment in a line: LTEA_HepaRG_ABCC2: Life Technologies and Expression Analysis (LTEA) Assay for ABC Transporter (ABCC2) using HepaRG (AID 2283464). In short, it runs like this:
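After plating and 48 h culture, HepaRG medium is replaced with serum-free induction medium and chemicals are added (8 concentrations, max 100 uM, 0.5% DMSO) for 48 h. Total RNA then undergoes qRT-PCR for ABCC2 with housekeeping normalization.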

Read-out in experiment [6]: Broad substrate specificity ATP-binding cassette transporter ABCG2 (Homo sapiens) (UniProt Q9UNQ0)
As to the kind of experiment: LTEA_HepaRG_ABCG2: Life Technologies and Expression Analysis (LTEA) Assay for ABC Transporter (ABCG2) using HepaRG (AID 2283465). In short, it runs like this: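 Differentiated HepaRG cells were exposed for 48 h in serum-free induction medium to 8 half-log concentrations, top 100 uM, in 0.5% DMSO. ABCG2 mRNA was measured by qRT-PCR, normalized to ACTB, GAPDH and POLR2A, with bidirectional fitting versus DMSO.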

Read-out in experiment [7]: ATP-citrate lyase (ACLY), ACLY (gene 47)
As to the kind of experiment: LTEA_HepaRG_ACLY: Life Technologies and Expression Analysis (LTEA) Assay for ATP-citrate lyase (ACLY) using HepaRG (AID 2283466). Summed up:
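Differentiated HepaRG cells exposed 48 h in serum-free induction medium to eight half-log concentrations up to 100 uM in 0.5% DMSO, duplicates. Transcript measured by Fluidigm TaqMan qRT-PCR, normalized to ACTB, GAPDH, POLR2A; bidirectional fit versus DMSO.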

Read-out in experiment [8]: Alkaline Phosphatase, Placental (ALPP) gene, ALPP (gene 250)
The experiment in a line: LTEA_HepaRG_ALPP: Life Technologies and Expression Analysis (LTEA) Assay for Alkaline Phosphatase, Placental (ALPP) gene using HepaRG (AID 2283468). Summed up:
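Using human liver HepaRG cells, chemicals are tested in duplicate over 48 h at half-log concentrations topping at 100 uM; phenobarbital 1 mM serves as induction control. ALPP mRNA change by qRT-PCR, bidirectional fit against vehicle.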

Read-out in experiment [9]: Bcl-2 (BAD) gene, BAD (gene 572)
The experiment in a line: LTEA_HepaRG_BAD: Life Technologies and Expression Analysis (LTEA) Assay for Bcl-2 (BAD) gene using HepaRG (AID 2283469). In short, it runs like this: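 Differentiated HepaRG cells were exposed in duplicate in 0.5% DMSO for 48 h to eight-point half-log concentrations up to 100 uM. BAD mRNA was measured by Fluidigm TaqMan qRT-PCR, normalized to ACTB, GAPDH and POLR2A, and fitted bidirectionally against DMSO.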

Read-out in experiment [10]: Bcl-2 (BAX) gene, BAX (gene 581)
The experiment in a line: LTEA_HepaRG_BAX: Life Technologies and Expression Analysis (LTEA) Assay for Bcl-2 (BAX) gene using HepaRG (AID 2283470). Summed up:
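Differentiated human HepaRG cells, plated 48 h then switched to serum-free induction medium, were exposed 48 h to 8 half-log concentrations up to 100 uM in 0.5% DMSO; BAX mRNA measured by qRT-PCR, normalized to ACTB, GAPDH, POLR2A.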

Read-out in experiment [11]: adenosine kinase (ADK) gene, ADK (gene 132)
As to the kind of experiment: LTEA_HepaRG_ADK: Life Technologies and Expression Analysis (LTEA) Assay for adenosine kinase (ADK) gene using HepaRG (AID 2283471). In short, it runs like this: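 Read-out is ADK transcript level measured by qRT-PCR and normalised to three housekeeping genes. Cells are human HepaRG, dosed for 48 h at up to 100 uM in 0.5% DMSO. Gain or loss of signal is fitted against DMSO controls.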

Read-out in experiment [12]: Alpha-fetoprotein (AFP) gene, AFP (gene 174)
As to the kind of experiment: LTEA_HepaRG_AFP: Life Technologies and Expression Analysis (LTEA) Assay for Alpha-fetoprotein (AFP) gene using HepaRG (AID 2283472). Summed up: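 Human HepaRG cells plated 48 h, then switched to serum-free induction medium and exposed in duplicate for 48 h to 8-point half-log series from 100 uM in 0.5% DMSO. AFP mRNA by qRT-PCR, normalized to ACTB, GAPDH, POLR2A; bidirectional fit versus DMSO.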

Read-out in the next experiment: BCL2L11 (gene 10018)
The experiment in a line: LTEA_HepaRG_BCL2L11: Life Technologies and Expression Analysis (LTEA) Assay for Bcl-2 (BCL2L11) gene using HepaRG (AID 2283473). In short, it runs like this:
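Human hepatic HepaRG cultures are treated 48 h with test chemicals (maximum 100 uM, 0.5% DMSO vehicle). Expression of BCL2L11 is measured by qRT-PCR against ACTB, GAPDH and POLR2A, with activity in either direction scored relative to vehicle.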

Read-out in experiment [13]: Apolipoprotein A-V (APOA5) gene, APOA5 (gene 116519)
As to the kind of experiment: LTEA_HepaRG_APOA5: Life Technologies and Expression Analysis (LTEA) Assay for Apolipoprotein A-V (APOA5) gene using HepaRG (AID 2283474). Summed up: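 Concentration-response of APOA5 expression in HepaRG: eight half-log doses to 100 uM, 48 h, qRT-PCR normalized to ACTB/GAPDH/POLR2A, bidirectional fitting with 0.5% DMSO as baseline.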

Read-out in experiment [14]: Apoptosis regulator Bcl-2 (Homo sapiens) (UniProt P10415)
As to the kind of experiment: LTEA_HepaRG_BCL2: Life Technologies and Expression Analysis (LTEA) Assay for Bcl-2 gene using HepaRG (AID 2283475). In short, it runs like this: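 Differentiated HepaRG cells in serum-free induction medium were exposed for 48 h to eight half-log concentrations up to 100 uM in 0.5% DMSO, in duplicate. BCL2 mRNA was quantified by TaqMan qRT-PCR normalised to ACTB, GAPDH and POLR2A, with bidirectional fitting versus DMSO.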

Read-out in experiment [15]: Bcl-2 (BID) gene, BID (gene 637)
As to the kind of experiment: LTEA_HepaRG_BID: Life Technologies and Expression Analysis (LTEA) Assay for Bcl-2 (BID) gene using HepaRG (AID 2283476). In short, it runs like this: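 Differentiated HepaRG cells in serum-free induction medium were exposed in duplicate for 48 h to eight half-log concentrations up to 100 uM in 0.5% DMSO. BID mRNA was quantified by qRT-PCR, normalized to ACTB, GAPDH and POLR2A.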

Read-out in the next experiment: Caspase-3 (Homo sapiens) (UniProt P42574)
The experiment in a line: LTEA_HepaRG_CASP3: Life Technologies and Expression Analysis (LTEA) Assay for cysteine-aspartic acid protease (CASP3) using HepaRG (AID 2283477). Summed up: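 Transcript-level assay: CASP3 mRNA in human HepaRG after 48 h treatment, eight half-log concentrations from 100 uM in 0.5% DMSO, quantified by qRT-PCR.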

Read-out in experiment [16]: Cytochrome P450 (CYP24A1), CYP24A1 (gene 1591)
As to the kind of experiment: LTEA_HepaRG_CYP24A1: Life Technologies and Expression Analysis (LTEA) Assay for Cytochrome P450 (CYP24A1) using HepaRG (AID 2283478). In short, it runs like this: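 Gene expression of CYP24A1 by TaqMan qRT-PCR in HepaRG after 48 h treatment, highest concentration 100 uM; activity fitted in both directions relative to DMSO vehicle.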

Read-out in experiment [17]: Peroxisomal acyl-coenzyme A oxidase 1 (ACOX1) gene, ACOX1 (gene 51)
The experiment in a line: LTEA_HepaRG_ACOX1: Life Technologies and Expression Analysis (LTEA) Assay for Peroxisomal acyl-coenzyme A oxidase 1 (ACOX1) gene using HepaRG (AID 2283467). In short, it runs like this: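 HepaRG cells, plated 48 h then switched to serum-free induction medium, were exposed in duplicate for 48 h to 8-point half-log concentrations up to 100 uM in 0.5% DMSO. ACOX1 mRNA was measured by qRT-PCR, normalized to ACTB/GAPDH/POLR2A, and fitted bidirectionally versus DMSO.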

Activity calls are given as the source filed them. Rule for the calls: active = hit-call score of the fitted dose curve at least 0.9, where 1 is the maximum; inactive = score below 0.9.

Apoptosis regulator Bcl-2 (Homo sapiens), sequence (P10415 whole entry, looked up): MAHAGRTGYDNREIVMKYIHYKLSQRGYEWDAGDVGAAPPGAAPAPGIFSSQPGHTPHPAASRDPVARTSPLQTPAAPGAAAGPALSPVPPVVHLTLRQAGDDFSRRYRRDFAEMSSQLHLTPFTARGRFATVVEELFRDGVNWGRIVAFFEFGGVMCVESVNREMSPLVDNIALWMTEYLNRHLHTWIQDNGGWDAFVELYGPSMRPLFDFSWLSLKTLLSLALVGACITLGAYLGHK
Broad substrate specificity ATP-binding cassette transporter ABCG2 (Homo sapiens), sequence (Q9UNQ0 whole entry, looked up): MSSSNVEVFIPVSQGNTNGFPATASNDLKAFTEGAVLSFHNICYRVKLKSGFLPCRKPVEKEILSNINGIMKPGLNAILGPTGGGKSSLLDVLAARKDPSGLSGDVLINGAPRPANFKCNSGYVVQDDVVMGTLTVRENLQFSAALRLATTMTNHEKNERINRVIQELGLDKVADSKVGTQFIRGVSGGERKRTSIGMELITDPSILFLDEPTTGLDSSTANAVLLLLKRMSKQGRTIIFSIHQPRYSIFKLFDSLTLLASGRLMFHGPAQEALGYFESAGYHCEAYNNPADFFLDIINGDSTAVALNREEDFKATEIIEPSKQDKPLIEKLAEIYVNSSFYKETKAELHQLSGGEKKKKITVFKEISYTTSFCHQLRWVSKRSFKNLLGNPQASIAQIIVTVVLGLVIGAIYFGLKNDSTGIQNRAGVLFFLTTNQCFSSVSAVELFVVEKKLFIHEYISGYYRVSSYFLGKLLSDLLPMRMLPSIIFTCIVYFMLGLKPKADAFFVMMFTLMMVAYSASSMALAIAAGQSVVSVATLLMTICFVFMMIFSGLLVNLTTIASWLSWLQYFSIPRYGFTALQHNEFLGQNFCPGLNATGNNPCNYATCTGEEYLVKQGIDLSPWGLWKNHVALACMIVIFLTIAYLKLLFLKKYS
Caspase-3 (Homo sapiens), sequence (P42574 whole entry, looked up): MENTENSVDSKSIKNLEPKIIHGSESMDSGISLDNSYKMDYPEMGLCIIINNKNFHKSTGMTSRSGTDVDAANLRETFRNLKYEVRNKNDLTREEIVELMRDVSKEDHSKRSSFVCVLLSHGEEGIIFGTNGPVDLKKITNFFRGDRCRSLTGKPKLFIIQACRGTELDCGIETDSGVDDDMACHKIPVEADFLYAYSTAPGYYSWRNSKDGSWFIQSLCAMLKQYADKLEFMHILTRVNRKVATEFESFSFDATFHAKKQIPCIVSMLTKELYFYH

As for `c1ccc(OP(Oc2ccccc2)Oc2ccccc2)cc1`, the result in experiment [1], in experiment [2], in [3], in experiment [4], in [5] and in experiment [6] was inactive. The compound was called inactive in experiment [7], in experiment [8], in experiment [9], in [10], in [11] and in experiment [12]. The call (with BCL2L11 (gene 10018); in [13]; in [14]; in [15]; in the experiment with Caspase-3 (Homo sapiens); in experiment [16]) was inactive.
As to `CC(C)(C)OOC(C)(C)C`, the compound was called inactive in experiment [1], in experiment [2], in experiment [3], in experiment [4], in [5] and in experiment [6]. Further, the compound was classed as inactive in [7], in [8], in experiment [9], in experiment [10], in experiment [11] and in [12]. Besides, the outcome (with BCL2L11 (gene 10018); in [13]; in experiment [14]; in experiment [15]; with Caspase-3 (Homo sapiens); in [16]) was inactive.
Regarding `CCOC(=O)c1ccccc1C(=O)OCC`, the call in experiment [1], in [2], in [3], in experiment [4], in experiment [5] and in [6] was inactive. Further, the outcome in [7], in experiment [8], in [9], in experiment [10], in [11] and in experiment [12] was inactive. The call (with BCL2L11 (gene 10018); in [13]; in experiment [14]; in [15]; in the experiment with Caspase-3 (Homo sapiens); in experiment [16]) was inactive.
As for `CCCCCCCc1ccc(O)cc1`, the outcome in experiment [1], in experiment [2], in [3], in [4], in [5] and in [6] was inactive. Further, the compound was called inactive in experiment [7], in experiment [17], in experiment [8], in experiment [9], in experiment [10] and in experiment [11]. Further, the compound was classed as inactive (in [12]; with BCL2L11 (gene 10018); in experiment [13]; in [14]; in experiment [15]; with Caspase-3 (Homo sapiens)). For the same compound, in experiment [16], the outcome was inactive.
As usually defined, the AC50 is the concentration at which the activity in the assay is half-maximal. As to `c1nc[nH]n1`, the compound was called inactive in experiment [1], in experiment [2], in experiment [3], in experiment [4], in experiment [5] and in experiment [6]. Besides, the result (in [7]; in [10]; in experiment [11]; in experiment [12]; with BCL2L11 (gene 10018); in experiment [14]) was inactive. Besides, the compound was classed as inactive in the experiment with Caspase-3 (Homo sapiens). Moreover, the AC50 in [8] was 109 nM (active); in experiment [9], 105 nM (active); in experiment [13], 112 nM (active); in experiment [15], 89.7 nM (active); in experiment [16], 185 nM (active).

Source of the values: PubChem BioAssay (EPA / NIEHS).
